DRD3 agonist: qHTS of D3 Dopamine Receptor Agonist: qHTS; D3R DiscoveRx beta-arrestin cells, luminescence, 90 min; max activation, %; hit rate 0.58% among 410,000; AID 652048, 2013; in the data active = max activation above about 30%; also: 0% is about no effect
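Cells at 1500/well, incubated overnight, then treated with pinned compounds (dopamine as control) for 90 min at 37 degrees C. DiscoveRx reagent added for 30 - 60 minutes at room temperature; luminescence read.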
D3 antag: qHTS of D3 Dopamine Receptor Antagonist: qHTS | D(3) dopamine receptor (Homo sapiens), P35462 | D3R cells, DiscoveRx beta-arrestin luminescence, antagonist mode; stronger effect = lower value | max response, negative = inhibition, % | hit rate 2.5% among 360,000 | AID 652054, 2013; in the data active = max response below about -50%; inconclusive = no clear call, values can overlap the other calls; also: % is scaled to controls: 0 for no effect and ±100 for the full control effect
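Cells expressing the human receptor were seeded at 1500 cells/well, incubated overnight at 37 degrees C in 5% CO2, then exposed to library compounds with dopamine controls for 90 minutes at 37 degrees C before luminescent detection.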
GLP1R ag: qHTS of GLP-1 Receptor Agonists. HEK293 GLP-1R CRE-luciferase, luminescence, 4-6 h; cells express a hypersensitive GLP-1R form. hit rate 0.007% among 380,000. Potency, µM (top dose mostly 45.6 µM), for the others: at the top dose activation, hits mostly activators. Glucagon-like peptide 1 receptor (Homo sapiens), P43220; also: potency is read from the fitted curve at half-maximal effect; % of control where 0% means no effect
Target sequence (P43220 whole entry, looked up): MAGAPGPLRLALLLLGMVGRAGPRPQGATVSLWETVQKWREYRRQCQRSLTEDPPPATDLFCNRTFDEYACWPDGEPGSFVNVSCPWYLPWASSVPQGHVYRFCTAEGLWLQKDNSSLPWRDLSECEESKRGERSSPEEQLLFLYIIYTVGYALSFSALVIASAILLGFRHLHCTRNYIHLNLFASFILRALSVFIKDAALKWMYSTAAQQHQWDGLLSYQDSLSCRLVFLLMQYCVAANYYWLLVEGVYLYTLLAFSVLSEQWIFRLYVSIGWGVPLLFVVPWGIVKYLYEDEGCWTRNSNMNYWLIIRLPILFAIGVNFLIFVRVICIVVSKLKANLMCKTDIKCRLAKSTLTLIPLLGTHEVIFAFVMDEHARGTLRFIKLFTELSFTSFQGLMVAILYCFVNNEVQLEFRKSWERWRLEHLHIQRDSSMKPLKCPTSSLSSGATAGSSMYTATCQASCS
GLP1R inv ag: qHTS of GLP-1 Receptor Inverse Agonists (Inhibition Mode) | HEK293 GLP-1R CRE-luciferase, luminescence, 24 h; GLP-1R form is constitutively active | AID 624417, 2012 | hit rate 1.6% among 410,000 | Glucagon-like peptide 1 receptor (Homo sapiens), P43220 | Potency, µM (series often up to 38.3 µM), without a hit: at the top dose activity change, negative = inhibition, usual class: inhibitors; also: potency is read from the fitted curve at half-maximal effect; % is scaled to controls: 0 for no effect and ±100 for the full control effect; nearly all actives have a fitted effect of over 55% in size
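GLP-1R inverse agonism mode: basal reporter luminescence in engineered HEK293 cells measured after one day of compound exposure at 37 deg C, with a 12 min room-temperature detection step.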
Starred values were filed as active, the others as inactive; u = inconclusive; x = no result given. The list is not random: actives were taken first. Their share in the collection is about 4.3%. Unless noted, calls follow the shape of the dose curve; as a rule, active = well fitted curve in the direction sought with a large enough effect; inconclusive = small, poorly fitted or top-dose-only effect, or another doubt; inactive = no such curve, though single readings can be large; an effect the other way counts as inactive or inconclusive.

SMILES	DRD3 agonist	D3 antag	GLP1R ag	GLP1R inv ag
NC(=O)CC(NC(=O)Cc1cccc2ccccc12)c1ccc(NCc2ccccc2)c([N+](=O)[O-])c1 (centres undefined)	-15	-51*	0%	10%
Cc1cc2nc(N3C(=O)CNC3=S)sc2cc1C	-11	-67*	5%	u
O=C(CN1CCN(Cc2ccccc2)CC1)Nc1ccccc1-c1ccccc1	-14	-5	15%	2µM*
O=C(NC1CC2CCC(C1)N2Cc1nnnn1Cc1ccco1)NC12CC3CC(CC(C3)C1)C2 (centres undefined)	0	-7	-11%	10µM*
Cc1[nH]c2ccccc2c1C(c1ccccc1)c1ccc(Cl)s1 (centres undefined)	-24	x	x	10µM*
CC(C)(C)NC(=O)C1CCC(C)(C(=O)O)C1(C)C (centres undefined)	33*	15	0%	11%
CC(=O)C[C@H]1[C@H](O[C@H]2[C@H](OC(C)C(=O)N[C@@H](C)C(=O)N[C@H](CCC(=O)N[C@@H](CCCCN)C(=O)N[C@H](C)C(=O)O)C(N)=O)[C@@H](NC(=O)O)C(O)O[C@@H]2CO)O[C@H](CO)[C@@H](O)[C@@H]1O (some centres undefined)	x	x	16%	x
O=[N+]([O-])c1ccc(Sc2cccc[n+]2[O-])c2nonc12	-60	-116*	-2%	-87%
CCNC(=O)C1CCCN(C(=O)c2cc(OC)c(OC)c(OC)c2)CC1 (centres undefined)	3	-14	0%	13%
CCOCCc1nn2c(=O)cc(COC(=O)c3ccccc3NC(=O)c3ccc(C)cc3)nc2s1	7	x	x	14%
CC(C)NCC#CCOc1ccc(Cl)cc1	-5	-12	-5%	u
CCCCn1c(=O)c2oc3ccccc3c2n(CC(=O)Nc2ccc(CC)cc2)c1=O	13	x	x	5%
COc1ccc(Br)cc1S(=O)(=O)NCCCN1CCOCC1	-13	-90*	-4%	-11%
CCOC(=O)c1ccc(NC(=O)CSc2nccn2Cc2ccc(OC)cc2)cc1	-9	x	x	-1%
O=C1[C@H]2[C@@H](c3ccc(F)cc3)N3C(=O)N(c4cccc(Br)c4)C(=O)[C@@]3(Cc3ccccc3)[C@H]2C(=O)N1C1CCCCC1	9	0	0%	2.8µM*
COc1ccc(N(CC(=O)N2CCN(Cc3ccc4c(c3)OCO4)CC2)S(=O)(=O)c2ccc(F)cc2)cc1	-18	-51*	-8%	u
CCOc1ccc2oc(C(=O)NC3CC(C)(C)NC(C)(C)C3)c(C)c2c1	0	-3	-1%	10µM*
C=CCOc1ccc(C2C(C#N)=C(N)N(Nc3ccccc3)C3=C2C(=O)CCC3)cc1OC (centres undefined)	-1	-23	0%	u
Cc1ccccc1C(=O)OCc1cc(=O)n2nc(-c3cccs3)sc2n1	0	x	x	3%
CCN(CC)c1ccc2cc(C=O)c(=O)oc2c1	-5	-55*	5%	0%
NNc1nc(N)c2c(n1)-c1ccccc1CC21CCCC1	-22	-52*	1%	u
Cc1ccc(Cc2c(-c3ccc(C)cc3)nc3ccc(Cl)cn23)cc1	4	3	-3%	10µM*
Cc1c(C(=O)OCC(=O)N2CCCC(C)C2)oc2ccccc12 (centres undefined)	-1	4	16%	10µM*
CS(=O)(=O)c1ccc2nc(NC(=O)Nc3ccc(Cl)c(Cl)c3)sc2c1	55*	24	1%	-37%
Cc1ccn2c(NC(C)(C)C)c(-c3cccs3)nc2c1	10	2	3%	10µM*
SMILES	DRD3 agonist	D3 antag	GLP1R ag	GLP1R inv ag
c1ccc(CCNc2ncnc3scc(C4COc5ccccc5O4)c23)cc1 (centres undefined)	21	-13	-13%	7.9µM*
Cc1ccccc1NC(=O)c1c(NC(=O)C(C)Oc2cccc(Cl)c2)sc2c1CCCC2 (centres undefined)	7	x	x	21%
COc1ccc(-c2c(C(=O)c3ccccc3)[nH]c(N)c2C(=O)c2ccc(Br)cc2)cc1OC	-4	-73*	-3%	-17%
C/C(=N\NC1=NCCN1)c1ccccc1	-23	-23	-2%	-12%
Cc1ccc(CCNC(=O)CCCn2nc(C)c3c(C)n(-c4ccccc4)nc3c2=O)cc1	-4	x	x	-5%
Cn1cc(CN2CCCC(CO)(Cc3cccc(Cl)c3)C2)cn1 (centres undefined)	-9	-24	-2%	-8%
